Compounds with a hit are over-represented: about 2.8% of the library has one in this group of screens.
LGR2 antag: inhibitors of bursicon-induced Drosophila LGR2 receptor cAMP signaling. HEK293 LGR2, CRE-luciferase, bursicon-stimulated, 4 h. inhibition, % at 9.99 µM. 380,000 tested, 0.35% active;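 active = drop in luminescence signal, shown as inhibition above about 50% in the replicate tests, limit read from the data, passing the limit was not always enough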;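 note: agonist challenge used bursicon conditioned medium at about half maximal strength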
TROY signal inh: inhibitors of TROY-dependent NF-kB signaling; Q293 LMP1-TROYcd NF-kB luciferase reporter, 4 h; inhibition, % at 10 µM; 360,000 tested, 0.98% active;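 active = compounds whose plate-normalised and pattern-corrected inhibition of the luciferase reporter signal at the single screening dose is 50% or more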
TWEAK-Fn14 inh: inhibitors of TWEAK-Fn14 interaction signaling; TWEAK-stimulated Fn14 reporter cells, luciferase luminescence, 8 h; inhibition, % at 10 µM; AID 1159606; 360,000 tested, 2% active; in the data active = inhibition above about 50%
EWS-Fli inh: inhibitors of EWS/Fli oncoprotein transcriptional activity; inhibition, % at 12.6 µM; A673 NR0B1-luciferase reporter, viability-normalised; AID 651661; 350,000 tested, 0.67% active;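 active = mean inhibition of at least 50% after viability correction, with every replicate also passing that limit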;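 note: firefly luciferase signal divided by Alamar Blue viability fluorescence both relative to DMSO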
PAX8 inh HTS: inhibitors of PAX8 transcriptional activity in RMG-I cells | inhibition, % at 12.6 µM | AID 652154 | RMG-I TPO-luciferase reporter, SteadyGlo, 24 h | 360,000 tested, 1.2% active;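 active = mean replicate inhibition at least 60% with every replicate also reaching 60%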;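 note: luciferase light reporting Pax8 driven TPO promoter activity; plate controls were median of neutral control wells for no effect and mitoxantrone controls for full effect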
Active calls of the source: *; ! = not confirmed by another sample.

How did Cn1cnc(CCNC(=O)C[C@@H]2CC[C@H]3[C@@H](COC[C@@H](O)CN3C(=O)C3CC3)O2)c1 do in these assays?
LGR2 antag: -6.5; EWS-Fli inh: -0.1; PAX8 inh HTS: -26.2

What do the screens show for `Cc1cccc(NC(=O)CNC(=O)Cn2ncc(Cl)c(Cl)c2=O)c1C`?
TROY signal inh: 10.3; TWEAK-Fn14 inh: 100.3*

Results for CNC[C@@H]1Oc2ccc(NC(=O)NC(C)C)cc2CC(=O)N([C@H](C)CO)C[C@H]1C ?
LGR2 antag: -18.9; EWS-Fli inh: -1.2; PAX8 inh HTS: 29.6

Results for CCCC#Cc1cnc2c(c1)C(=O)N([C@@H](C)CO)C[C@H](C)[C@H](CN(C)C(=O)Nc1ccccc1OC)O2 ?
LGR2 antag: -3.7; EWS-Fli inh: -15.7

How did Cc1ccc2oc(-c3cccc(NC(=O)C4CCCO4)c3)nc2c1 (configuration not stated) do in these assays?
TROY signal inh: -40.8; TWEAK-Fn14 inh: 7.2

How did Cc1cccc(-c2nc3cc(NC(=O)C4CCCO4)ccc3o2)c1 (configuration not stated) do in these assays?
LGR2 antag: 58.8*; TROY signal inh: 46.8; TWEAK-Fn14 inh: 68.3*; PAX8 inh HTS: -10.8

What do the screens show for `C[C@@H]1CCCCO[C@H](CN(C)Cc2ccc(Cl)c(Cl)c2)[C@@H](C)CN([C@@H](C)CO)C(=O)c2cc(NC(=O)Nc3ccc(C(F)(F)F)cc3)ccc2O1`?
LGR2 antag: 28.6; EWS-Fli inh: -0.1; PAX8 inh HTS: 94.7*

Results for COc1ccc(-c2csc(NC(=O)C3CC(=O)N(Cc4ccccc4)C3)n2)cc1OC (configuration not stated) ?
LGR2 antag: -1.2; TROY signal inh: 8.6; TWEAK-Fn14 inh: 89.2*; EWS-Fli inh: 7.2; PAX8 inh HTS: 19.8

Results for C[C@@H]1CCCCO[C@@H](CN(C)Cc2ccc(Cl)c(Cl)c2)[C@@H](C)CN([C@@H](C)CO)C(=O)c2cc(NS(=O)(=O)c3ccc(F)cc3)ccc2O1 ?
LGR2 antag: 7.1; EWS-Fli inh: 2.1; PAX8 inh HTS: -2.5

Results for Oc1ccccc1N1CCN(c2ncnc3scc(-c4ccc(F)cc4)c23)CC1 ?
LGR2 antag: 7.4; TROY signal inh: 14.5; TWEAK-Fn14 inh: 25.0; EWS-Fli inh: 16.1; PAX8 inh HTS: 28.9

Results for O=C(NC1CCCC1)N1CCCCN2[C@H](CO)[C@H](c3ccc(-c4ccccc4)cc3)[C@H]2C1 ?
LGR2 antag: -2.6; EWS-Fli inh: 8.0; PAX8 inh HTS: 2.7

Results for CN(C)c1ccc(C(=O)OCc2ccccc2)cc1 ?
TROY signal inh: -51.1; TWEAK-Fn14 inh: 2.2

How did COc1ccc(/C=N/n2cnc3c([nH]c4ccc(F)cc43)c2=O)cc1CN1CCCC1 do in these assays?
LGR2 antag: 6.3; TROY signal inh: 5.9; TWEAK-Fn14 inh: -28.1; EWS-Fli inh: 56.5*; PAX8 inh HTS: 11.2

Results for N#Cc1ccc(-c2ccc(C3[C@@H]4CN(C(=O)C5CCC5)C[C@H]3N4)cc2)cc1 (some centres not stated) ?
LGR2 antag: 69.8*!; EWS-Fli inh: -3.6

What do the screens show for `COc1ccc(CCNc2ncnc3[nH]ncc23)cc1OC`?
TROY signal inh: 6.7; TWEAK-Fn14 inh: 26.1

Results for C/C=C/c1ccc([C@@H]2[C@@H](CN(CC)C(=O)CN(C)C)N(C(C)=O)[C@H]2CO)cc1 ?
LGR2 antag: -11.1; EWS-Fli inh: -5.0; PAX8 inh HTS: -16.5

What do the screens show for `CC(C)c1ccc(NC(=O)C[C@H]2CC[C@H]3[C@@H](COc4ccc(NC(=O)Nc5ccc(F)c(F)c5)cc4C(=O)N3C)O2)cc1`?
EWS-Fli inh: -1.0; PAX8 inh HTS: 74.6*

What do the screens show for `COc1ccc(NC(=O)N(C)C[C@H]2Oc3ccc(NS(C)(=O)=O)cc3C(=O)N([C@@H](C)CO)C[C@H]2C)cc1`?
LGR2 antag: 3.6; EWS-Fli inh: -7.0

What do the screens show for `Cc1ccc(C)c(NC(=O)c2ccccc2NS(=O)(=O)c2cc([N+](=O)[O-])ccc2C)c1`?
LGR2 antag: 29.8; TROY signal inh: 54.6*; TWEAK-Fn14 inh: 58.0*; EWS-Fli inh: 7.1; PAX8 inh HTS: 17.1

How did C[C@@H]1CCCCO[C@@H](CN(C)C)[C@H](C)CN([C@@H](C)CO)C(=O)c2cc(NS(=O)(=O)c3ccccc3)ccc2O1 do in these assays?
LGR2 antag: -3.9; EWS-Fli inh: -7.8; PAX8 inh HTS: -9.4

What do the screens show for `CC(C)(C)c1ccc(NC(=O)Nc2ccc(F)cc2)cc1`?
LGR2 antag: -40.0; TROY signal inh: 9.1; TWEAK-Fn14 inh: -14.3; EWS-Fli inh: -125.7; PAX8 inh HTS: -110.2

What do the screens show for `CC(=O)NC(c1ccco1)c1ccc2cccnc2c1O` (configuration not stated)?
LGR2 antag: 19.7; TROY signal inh: 9.0; TWEAK-Fn14 inh: 26.0

Results for COc1cc(/C=C/c2nc(N)nc(-c3ccccc3O)n2)cc(OC)c1OC ?
LGR2 antag: -7.0; TROY signal inh: 17.6; TWEAK-Fn14 inh: 52.5*; PAX8 inh HTS: 37.5

What do the screens show for `COc1ccc(C(=O)Nc2ccccc2C(=O)Nc2ccccc2C(=O)O)cc1`?
LGR2 antag: -24.0; TROY signal inh: 6.5; TWEAK-Fn14 inh: -2.5; EWS-Fli inh: 1.7; PAX8 inh HTS: -83.0

What do the screens show for `CCCCN1/C(=C/c2ccc3ccccc3[n+]2CC)Sc2ccccc21`?
TROY signal inh: 25.5; TWEAK-Fn14 inh: 66.3*

Results for CCOc1ccc(Br)cc1S(=O)(=O)Nc1ccc(C(=O)OCC(=O)N(C)c2ccccc2)cc1 ?
LGR2 antag: -1.0; TROY signal inh: -7.9; TWEAK-Fn14 inh: 11.1; PAX8 inh HTS: -23.2

How did COc1ccc(CC(=O)N2CCCc3ccccc32)cc1 do in these assays?
TROY signal inh: 35.5; TWEAK-Fn14 inh: 50.3*; PAX8 inh HTS: 8.1

Results for CC(=O)NCCc1ccc(C(=O)COC(=O)C2CCCCC2)cc1 ?
LGR2 antag: 77.4*; TROY signal inh: 85.8*; TWEAK-Fn14 inh: 89.6*; EWS-Fli inh: -4.6; PAX8 inh HTS: -82.6

Results for COc1ccccc1S(=O)(=O)N[C@@H]1CC[C@H](CCNC(=O)C2CCC2)O[C@H]1CO ?
LGR2 antag: 6.7; EWS-Fli inh: 11.3; PAX8 inh HTS: -0.6

How did C[C@@H]1CN([C@H](C)CO)C(=O)c2cc(C#CC3CC3)cnc2O[C@@H]1CN(C)C(=O)c1ccc(F)cc1 do in these assays?
LGR2 antag: -11.9; EWS-Fli inh: -13.4

Source: PubChem BioAssay (several laboratories)
